Results filed as inconclusive are left out. Active and inactive are the calls of the source. Calls follow the shape of the dose curve; as a rule, active = well fitted curve in the direction sought with a large enough effect; inconclusive = small, poorly fitted or top-dose-only effect, or another doubt; inactive = no such curve, though single readings can be large; an effect the other way counts as inactive or inconclusive.
Legend:
[1] = qHTS of pediatric cancer cell lines to identify multiple opportunities for drug repurposing: Primary screen for TC32 cells (AID 1347089); also: nearly all actives have a fitted effect of over 60% in size
Summary of the method: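 qHTS, TC32, 48 h drug treatment, CellTiter-Glo luminescence as a proxy for metabolically active cells; primary top concentration 46 µM (MIPE 11-pt, NPC 8-pt); confirmatory 11-pt.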

[2] = qHTS of pediatric cancer cell lines to identify multiple opportunities for drug repurposing: Primary screen for DAOY cells (AID 1347090); also: nearly all actives have a fitted effect of over 55% in size; also: potency is read from the fitted curve at half-maximal effect
Summary of the method: (§1)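 Viability measured as metabolically active cells via CellTiter-Glo luminescence following 48 hours of compound exposure, 11-point dilutions in confirmatory testing. 500-1,000 cells/well plated 5 hours before dosing; controls were DMSO and 2.3 µM bortezomib.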

[3] = qHTS of pediatric cancer cell lines to identify multiple opportunities for drug repurposing: Primary screen for SJ-GBM2 cells (AID 1347091); also: potency is read from the fitted curve at half-maximal effect
Summary of the method: as §1

[4] = qHTS of pediatric cancer cell lines to identify multiple opportunities for drug repurposing: Primary screen for SK-N-MC cells (AID 1347093); also: potency is read from the fitted curve at half-maximal effect
Summary of the method: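 Metabolically active cells were quantified by ATP-dependent luminescence (CellTiter-Glo, 15 min at room temperature) following 48 h treatment. Cells had been plated at 500-1,000 per well and settled for 5 h beforehand.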

[5] = qHTS of pediatric cancer cell lines to identify multiple opportunities for drug repurposing: Primary screen for Saos-2 cells (AID 1347097); also: nearly all actives have a fitted effect of over 40% in size; also: potency is read from the fitted curve at half-maximal effect
Summary of the method: (§2)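 500-1,000 cells/well; 5 h pre-incubation 37 °C/5% CO2; compound pinned; 48 h; CellTiter-Glo, 15 min RT; luminescence. MIPE 11-pt from 0.78 nM, NPC 8-pt from 0.59 nM final. Bortezomib 2.3 µM final as positive control.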

[6] = qHTS of pediatric cancer cell lines to identify multiple opportunities for drug repurposing: Primary screen for NB1643 cells (AID 1347099); also: nearly all actives have a fitted effect of over 50% in size; also: potency is read from the fitted curve at half-maximal effect
Summary of the method: as §2

[7] = qHTS of pediatric cancer cell lines to identify multiple opportunities for drug repurposing: Primary screen for BT-12 cells (AID 1347101); also: nearly all actives have a fitted effect of over 25% in size; also: potency is read from the fitted curve at half-maximal effect
Summary of the method: (§3)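 Cells (500-1,000/well) rested 5 h, then received compounds for 48 h; metabolically active cells were measured by CellTiter-Glo luminescence. Final concentrations spanned up to 46 µM (MIPE, 11-point) or 0.59 nM-46 µM (NPC, 8-point) in primary screens, 11-point in follow-ups.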

[8] = qHTS of pediatric cancer cell lines to identify multiple opportunities for drug repurposing: Primary screen for Rh18 cells (AID 1347102); also: nearly all actives have a fitted effect of over 65% in size
Summary of the method: (§4)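 Viability after 48 h compound treatment at 37C, 500-1,000 cells/well, read as ATP luminescence with CellTiter-Glo. Primary screens used 11-point (MIPE, 0.78 nM-46 µM) or 8-point (NPC, 0.59 nM-46 µM) final concentrations; follow-up screens used 11-point dilutions.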

[9] = qHTS of pediatric cancer cell lines to identify multiple opportunities for drug repurposing: Primary screen for OHS-50 cells (AID 1347103); also: nearly all actives have a fitted effect of over 40% in size; also: potency is read from the fitted curve at half-maximal effect
Summary of the method: as §3

[10] = qHTS of pediatric cancer cell lines to identify multiple opportunities for drug repurposing: Primary screen for U-2 OS cells (AID 1347096); also: nearly all actives have a fitted effect of over 50% in size
Summary of the method: as §4

[11] = qHTS of pediatric cancer cell lines to identify multiple opportunities for drug repurposing: Primary screen for LAN-5 cells (AID 1347100)
Summary of the method: as §4

[12] = qHTS of pediatric cancer cell lines to identify multiple opportunities for drug repurposing: Primary screen for A673 cells (AID 1347092); also: nearly all actives have a fitted effect of over 45% in size
Summary of the method: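 Luminescence from CellTiter-Glo, taken after 15 min at room temperature, served as the proxy for metabolically active cells following 48 h treatment. Both potency and efficacy were taken from curves fitted to the titration data.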

[13] = qHTS of pediatric cancer cell lines to identify multiple opportunities for drug repurposing: Primary screen for BT-37 cells (AID 1347094); also: potency is read from the fitted curve at half-maximal effect
Summary of the method: as §2

[14] = qHTS of pediatric cancer cell lines to identify multiple opportunities for drug repurposing: Primary screen for NB-EBc1 cells (AID 1347095)
Summary of the method: as §2

[15] = qHTS of pediatric cancer cell lines to identify multiple opportunities for drug repurposing: Primary screen for SK-N-SH cells (AID 1347098); also: nearly all actives have a fitted effect of over 65% in size; also: potency is read from the fitted curve at half-maximal effect
Summary of the method: as §3

[16] = qHTS of pediatric cancer cell lines to identify multiple opportunities for drug repurposing: Primary screen for RD cells (AID 1347104); also: nearly all actives have a fitted effect of over 55% in size; also: potency is read from the fitted curve at half-maximal effect
Summary of the method: as §2

Measured: Potency

Cc1ccc(O)c2ncccc12
active: [2] 3.35 µM | [4] 2.99 µM | [5] 21.1 µM | [6] 2.37 µM | [7] 11 µM
inactive: [1] | [3]

C#C[C@]1(OC(C)=O)CC[C@H]2[C@@H]3CCC4=C[C@@H](OC(C)=O)CC[C@@H]4[C@H]3CC[C@@]21C
inactive: [1] | [2] | [3] | [8]
active: [9] 15.5 µM

CC(Cc1cccc(C(F)(F)F)c1)NCCOC(=O)c1ccccc1 (centres undefined)
inactive: [1] | [2] | [3] | [10] | [6] | [11] | [7] | [8]

O=C(CCCN1CCC(O)(c2ccc(Br)cc2)CC1)c1ccc(F)cc1
active: [3] 21.1 µM | [13] 0.001 µM | [6] 0.0237 µM
not listed: [2] | [8] | [9] | [16]
inactive: all other assays above

C[C@H]1C[C@H]2[C@@H]3CCC4=CC(=O)C=C[C@]4(C)[C@@]3(Cl)[C@@H](O)C[C@]2(C)[C@@]1(O)C(=O)CO
active: [4] 15 µM | [9] 24.6 µM
not listed: [3] | [8] | [15]
inactive: all other assays above

CC(=O)c1ccc2c(c1)N(CCCN1CCC(CCO)CC1)c1ccccc1S2
inactive: [1] | [2] | [4] | [14] | [5] | [6] | [11]

CCN(CC)CCOC(=O)C(c1ccccc1)C1CCCCC1 (centres undefined)
active: [5] 23.7 µM | [15] 30.7 µM | [9] 21.9 µM
inactive: [1] | [2] | [12] | [10] | [6] | [11] | [8]

CCN(CCCCOC(=O)c1ccc(OC)c(OC)c1)C(C)Cc1ccc(OC)cc1 (centres undefined)
not listed: [3] | [5] | [7] | [9] | [13] | [15]
inactive: all other assays above

CCCOC(C(=O)OC1CCN(C)CC1)(c1ccccc1)c1ccccc1
active: [9] 27.6 µM
inactive: [1] | [2] | [3] | [4] | [10] | [6] | [11] | [7]

COc1cccc(CCc2ccccc2OCC(CN(C)C)OC(=O)CCC(=O)O)c1 (centres undefined)
inactive: [1] | [2] | [13] | [14] | [10] | [5]

CCCCCCc1ccc(O)cc1O
not listed: [3] | [5] | [9] | [12] | [14] | [15]
inactive: all other assays above

CCCC(=O)O[C@]1(C(=O)CO)CC[C@H]2[C@@H]3CCC4=CC(=O)CC[C@]4(C)[C@H]3[C@@H](O)C[C@@]21C
not listed: [2] | [9]
inactive: all other assays above

c1ccc(CNCCNCc2ccccc2)cc1
not listed: [2]
inactive: all other assays above

CC(C)N=C(N)/N=C(\N)Nc1ccc(Cl)cc1
inactive: [1] | [2] | [3] | [13] | [14] | [10] | [6] | [11]

CC(C)NC[C@@H](O)COc1cccc2ccccc12
active: [16] 26.6 µM
not listed: [4] | [5] | [6] | [8] | [9] | [12]
inactive: all other assays above

CC(C)(CO)[C@@H](O)C(=O)NCCCO
not listed: [2]
inactive: all other assays above

CCCCOc1cc(C(=O)NCCN(CC)CC)c2ccccc2n1
inactive: [1] | [2] | [14] | [10] | [5] | [7] | [9]

COc1cc(N)c(Cl)cc1C(=O)NC1CCN(CCCOc2ccc(F)cc2)CC1OC (centres undefined)
active: [9] 30.9 µM
inactive: [1] | [2] | [13] | [14] | [10] | [5] | [6] | [11]

Cc1ccc(C(=O)C(C)CN2CCCCC2)cc1 (centres undefined)
not listed: [2]
inactive: all other assays above

Cc1onc(-c2c(Cl)cccc2Cl)c1C(=O)N[C@@H]1C(=O)N2[C@@H]1SC(C)(C)[C@@H]2C(=O)O
not listed: [2] | [16]
inactive: all other assays above
